Assay results published in PubChem BioAssay AID488789 (Broad Institute, 2010).
Potency and affinity values are given separately. Inconclusive results are not listed. A call without a number means that no potency is given here. Activity calls are given as the source filed them.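 Rule for the calls: active = samples whose fitted half-maximal inhibition concentration is no more than ten times the top valid dose tested; inconclusive = flat response between -70 and -30, or invalid curve fit; inactive = flat within 30 of zero, potency above limit, or signal rising.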

Target: Trypsin (Sus scrofa) (UniProt P00761)
Assay: porcine trypsin inhibitors, dose response, selectivity assay for Rce1 protease inhibitor project, biochemical, quenched peptide fluorescence, cherry-pick (AID 488789);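 note: more negative means stronger trypsin inhibition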

Sequence of Trypsin (Sus scrofa) (P00761 whole entry, looked up): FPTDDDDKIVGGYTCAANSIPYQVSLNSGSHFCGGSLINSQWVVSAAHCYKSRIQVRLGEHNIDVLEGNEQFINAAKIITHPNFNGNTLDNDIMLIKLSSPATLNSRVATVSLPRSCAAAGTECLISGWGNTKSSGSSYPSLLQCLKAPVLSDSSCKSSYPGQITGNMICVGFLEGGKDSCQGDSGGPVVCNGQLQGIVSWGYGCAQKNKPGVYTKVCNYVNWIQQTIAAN

Row | Compound | outcome
1 | Cn1c(CCNS(=O)(=O)c2ccccc2)nnc1SCc1cccnc1 | inactive
2 | CCOC(=O)C1CCCN(S(=O)(=O)c2cc3[nH]c(=O)c(=O)[nH]c3cc2C)C1 (configuration not stated) | inactive
3 | COc1cccc(-c2cc(C(F)(F)F)n3ncc(S(=O)(=O)c4ccccc4)c3n2)c1 | inactive
4 | CCOC(=O)C[C@H]1c2ccccc2S(=O)(=O)N1Cc1cc(OC)c(OC)c(OC)c1 | inactive
5 | Cc1ccc2c(C)c(C(=O)N(Cc3ccc(F)cc3)C3CCS(=O)(=O)C3)oc2c1 (configuration not stated) | inactive
6 | Cc1cccc(N2CCc3c2nc2ccc(Br)cc2c3N)c1 | inactive
7 | COC(=O)C(Cc1ccccc1)OS(N)(=O)=O (configuration not stated) | inactive
8 | CN1C(=O)/C(=C/c2cccc(Cl)c2)Sc2ccc(C(=O)N3CCOCC3)cc21 | inactive
9 | O=C(CC1(O)C(=O)N(C/C=C/c2ccccc2)c2ccccc21)c1ccccn1 (configuration not stated) | inactive
10 | CCCCN(CC)CCNC(=O)c1cc2c(-c3ccc(Cl)cc3)nn(C)c2s1 | inactive
11 | CCN1CCN(c2ccc(NC(=O)c3cccc(OCc4ccccc4)c3)cc2)CC1 | inactive
12 | CSc1nnc(-c2sc(-c3ccccc3)nc2C)n1C | inactive
13 | O=C(Nc1ccc(F)cc1)Oc1ccccc1N1CCOCC1 | inactive
14 | CSc1ccc(/C=C/C(=O)OCC(=O)NC(C)C)cc1 | inactive
15 | Cc1ccc(-c2csc(N3CCN(c4cc5c(cc4Cl)nc(-c4ccncc4)n5CCOCCO)CC3)n2)cc1 | inactive
16 | Cn1c(CN2CCOCC2)c(C#N)c2ccccc21 | inactive
17 | COC(C[C@@H]1O[C@@H]1C(=O)[C@@H](C)OCc1ccccc1)OC | inactive
18 | CCCCCCCCCCOC(=O)Cn1c(COc2ccc(C)cc2)[n+](C)c2ccccc21 | inactive
19 | O=[N+]([O-])c1cc(S(=O)(=O)N2CCCC2)ccc1NN=C1CCCCC1 | inactive

Row | Compound | outcome
20 | Cc1ccc(OCCn2c3ccccc3n3nc(C)c(=O)nc23)cc1 | inactive
21 | CCN(CC)c1ccc(/C=N/NC(=O)C(O)(c2ccccc2)c2ccccc2)o1 | inactive
22 | COc1ccc(CC(=O)OCC(=O)Nc2ccc(Br)cc2)cc1 | inactive
23 | CCN(CC)CCN(Cc1cc2cc3c(cc2[nH]c1=O)OCO3)C(=S)NCc1ccco1 | inactive
24 | CCOc1cccc(-c2nn(-c3ccccc3)cc2/C=C(/C#N)C(=O)NCCCn2ccnc2)c1 | inactive
25 | Cc1cc(N2CCOCC2)n2cc(-c3ccccc3)nc2n1 | inactive
26 | CN(C)S(=O)(=O)c1ccc(NC(=O)/C=C/c2ccccc2Cl)cc1 | inactive
27 | O=C(COc1ncnc2cc([N+](=O)[O-])ccc12)NC(=O)NC1CCCCC1 | inactive
28 | Cc1cc(C)n2nc(CC(=O)NNC(=O)c3ccc(N(C)C)cc3)nc2n1 | inactive
29 | CCN(CC)CCN(C(=O)c1ccc2ccccc2c1)c1nc2cc3c(cc2s1)OCO3 | inactive
30 | CCNC(=S)NNC(=O)CCn1cc(C)cn1 | inactive
31 | c1cnn(Cc2cnc(N3CCOCC3)s2)c1 | inactive
32 | Cc1ccc(C(=O)c2c3ccccc3[n+]([O-])n2CCO)cc1 | inactive
33 | COc1cccc(CNc2nc3nc(C)cc(C)n3n2)c1 | inactive
34 | CC(C)CNC(=O)COc1cccc(C(=O)NCc2ccccc2)c1 | inactive
35 | COC(C[C@H](O)C[C@H](O)[C@@H](C)OCc1ccccc1)OC | inactive
36 | O=C(C(Cc1ccccc1)N1C(=O)c2ccccc2C1=O)N1c2ccccc2CCc2ccccc21 (configuration not stated) | inactive
37 | CCOc1ccc(-c2c(C(=O)N/N=C/c3cccs3)nnn2-c2nonc2N)cc1 | inactive
